D2 ag-1 = agonists of human D2 dopamine receptor (beta-arrestin); DiscoveRx PathHunter D2 beta-arrestin, luminescence, 90 min; 100% = 57 uM dopamine signal; activation, % (concentration not given with the values); P14416; hit rate 0.084% among 360,000; in the data active = activation above about 40%; inconclusive = between about 15% and that limit
Target sequence (P14416 whole entry, looked up): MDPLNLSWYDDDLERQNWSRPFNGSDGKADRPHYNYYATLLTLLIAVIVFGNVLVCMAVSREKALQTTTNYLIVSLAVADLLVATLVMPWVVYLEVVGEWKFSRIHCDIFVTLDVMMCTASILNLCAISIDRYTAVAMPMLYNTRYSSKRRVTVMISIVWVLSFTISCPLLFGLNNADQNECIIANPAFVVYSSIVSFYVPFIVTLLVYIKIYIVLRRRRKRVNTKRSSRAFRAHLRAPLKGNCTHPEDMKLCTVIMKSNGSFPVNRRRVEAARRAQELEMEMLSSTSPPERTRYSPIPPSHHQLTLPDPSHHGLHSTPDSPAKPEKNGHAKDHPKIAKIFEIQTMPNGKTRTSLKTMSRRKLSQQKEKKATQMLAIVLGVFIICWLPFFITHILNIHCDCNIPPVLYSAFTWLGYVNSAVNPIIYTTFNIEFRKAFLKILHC
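Agonist mode: compounds alone added to overnight-plated D2 PathHunter cells for 90 min at 37 C, with 57 uM final dopamine (EC100) defining full response. Beta-arrestin recruitment detected by chemiluminescent reagent, read after 1 h at ambient temperature.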
D2 PAM-1 = potentiates the human D2 dopamine receptor allosterically. hit rate 0.23% among 360,000. P14416. DiscoveRx D2 beta-arrestin cells, luminescence, 90 min; 100% = 57 uM dopamine signal. AID 624464. potentiation, % (no concentration beside the values); in the data active = potentiation above about 50%; inconclusive = mostly about 30% to 49%
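PathHunter beta-arrestin assay in DiscoveRx D2 cells. Compounds were added with an EC20 of dopamine (50 nM final) for 90 min at 37 deg C. Luminescence was read 1 h after detection reagent, with 57 uM dopamine as the EC100 control.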
D2 ag-2 = activates the human D2 dopamine receptor; P14416; HEK293 T-REx D2 cells, calcium flux agonist mode; activation, % at 2 µM; hit rate 0.53% among 340,000; AID 485358;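 active = activation over 3 SD above normal in the single-dose calcium agonist read, cut at about 30% in these data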; note: 0% is about no effect
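In this primary screen, compounds producing a positive calcium signal within 180 s of addition to tetracycline-induced, force-coupled HEK293 Trex D2 cells are flagged; cells are dye-loaded with a no-wash calcium kit beforehand.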
D2 PAM-2 = positively modulates the human D2 dopamine receptor allosterically. P14416. HEK293 T-REx D2, calcium flux, EC20 dopamine potentiation. potentiation, % at 10 µM. hit rate 0.34% among 340,000;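 active = potentiation over 3 SD above the plate norm, cut at about 30% in these data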; note: 0% is about no effect
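Calcium flux readout, no-wash dye, 1 read/s. Inducible HEK293 Trex D2 line, overnight 30 C. Compound alone 180 s (agonist flags), then EC20 dopamine, another 180 s to score potentiation.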
D2 antag = antagonists of human D2 dopamine receptor. P14416. HEK293 TREx D2 cells, calcium flux, dopamine EC80. inhibition, % at 10 µM. hit rate 2% among 340,000; in the data active = inhibition above about 30%; inactive = below that, where a call was filed; note: 0% is about no effect
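Tetracycline-induced HEK293 TREx cells expressing D2 receptor forced-coupled to calcium signalling, loaded with no-wash calcium dye. Compounds added and calcium flux read 180 s, then dopamine added at EC80 and read a further 180 s.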
D3 ag = D3 receptor agonism confirmed, beta-arrestin readout; shares compounds with D2 ag-2; DiscoveRx D3 beta-arrestin cells, luminescence, 90 min; Potency, µM (series often up to 76.9 µM), inactives show top-dose activation, usual class: activators; hit rate 4% among 2,300; AID 720506;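 note: potency is the fitted concentration of half-maximal effect; 100% = dopamine control response; nearly all actives have a fitted effect of over 70% in size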
D2 ag-3 = activates human D2 dopamine receptor in D3 counterscreen; hit rate 5.9% among 2,300; shares compounds with D2 ag-2; DiscoveRx PathHunter D2 beta-arrestin, luminescence, 90 min; response scale: percent relative to full dopamine signal; Potency, µM (top dose mostly 76.9 µM), inactives show at the highest dose activation, usual class: activators; AID 720507; note: potency is the fitted concentration of half-maximal effect; % of control where 0% means no effect; nearly all actives have a fitted effect of over 70% in size
The depositor's hits bear a star; ? = inconclusive; / = no result shown; ! = repeats disagree. This is a sample that favours compounds with a hit; in the whole collection about 2.4% have one here. Unless noted, calls come from the whole dose curve; as a rule, active = well fitted activation curve with a large enough effect; inconclusive = small, poorly fitted or top-dose-only effect; inactive = flat fitted curve, though single readings scatter.

SMILES	D2 ag-1	D2 PAM-1	D2 ag-2	D2 PAM-2	D2 antag	D3 ag	D2 ag-3
CC(C)c1ccc(OCC(O)CN2CCN(c3ccccc3)CC2)cc1 (configuration not stated)	?	-7.9	54.1*	-26.2	78.3*	-4.2%	?
CN(C)S(=O)(=O)c1cc(NC(=O)CN2CCN(c3ccccc3)CC2)ccc1Cl	?	14.9	70.6*	-19.4	63.9*	50.1µM*	?
COc1ccc(S(=O)(=O)NC2CC(C)(C)NC(C)(C)C2)c2ccccc12	2.2	-31.8	0.9	-3.6	7.5	/	/
COc1ccc(OC)c(-c2nc(CN3CCN(C(=O)c4ccco4)CC3)c(C)o2)c1	7.5	-11.1	49.2*	-10.9	16.0	4.8%	6.7%
Cn1c(CCN2CCN(c3ccccn3)CC2)nc2cc(NC(=O)COc3ccccc3)ccc21	5.6	2.1	-0.8	0.9	47.0*	?	?
CCCCCn1c(=O)[nH]c2cc(C(=O)N3CCN(c4cccc(C(F)(F)F)c4)CC3)ccc2c1=O	/	/	0.0	5.6	/	/	/
COc1ccc(-c2cc(C(=O)Oc3ccc(Cl)cc3)c3ccccc3n2)cc1	/	/	0.1	6.4	/	/	/
Cc1n[nH]c(C)c1CCC(=O)N/N=C/c1cccs1	3.5	-3.1	-1.1	6.0	5.2	2.8%	1.3%
Cn1nc(C(F)(F)F)c(C#N)c1N1CCN(c2ccccn2)CC1	-0.2	-2.6	11.4	-0.9	-33.4	11.6%	16.8%
COc1ccc(-c2cc(C(=O)Nc3ccccc3SC)no2)cc1	-1.7	-0.9	/	/	/	/	/
Nc1nc(SCC(=O)Nc2cccc(C(F)(F)F)c2)n[nH]1	/	/	-2.4	4.8	/	/	/
O=C(CCC1CCCC1)N1CCC(N2CCN(c3ccccc3)CC2)CC1	-0.2	-21.6	53.1*	-22.9	77.2*	0.7%	11.7%
CCOC(CNC(=O)Cn1nc(Cc2ccncc2)c2ccccc2c1=O)OCC	1.2	2.5	0.4	9.5	-4.8	/	/
Cc1cc(C)c(C)c(OCC(O)CN2CCN(c3ccccn3)CC2)c1 (configuration not stated)	48.0*	-2.8	66.3*	-29.3	91.6*	3.98µM*	3.98µM*
N#CCc1c(C#N)c(N)nc(N2CCN(Cc3ccc4c(c3)OCO4)CC2)c1C#N	-1.4	-28.3	1.7	-35.1	17.9	/	/
CCC(=O)N1CCc2cc(S(=O)(=O)CCC(=O)Nc3nc(C)cs3)ccc21	11.2	-7.9	64.4*	-20.3	10.0	11.2%	10.7%
CNS(=O)(=O)c1ccc(NS(=O)(=O)c2ccccc2F)cc1	-0.7	-13.5	10.7	-5.5	1.4	/	/
CCOC(=O)C1CCN(Cc2cccc(Oc3ccc(Cl)cc3)c2)CC1	?	17.1	62.0*	-26.8	71.7*	?	39.8µM*
Cc1cccc(NS(=O)(=O)c2ccc(C(=O)NCC(c3ccco3)N3CCCCC3)cc2)c1C (configuration not stated)	-3.5	-6.6	0.5	-4.0	-2.9	/	/
Cc1ccc(S(=O)(=O)N2CCOCC2)cc1C(=O)N1CCN(c2ncccn2)CC1	5.6	25.2	35.7*	-15.7	-26.5	-8.2%	-1.2%
CCC1=Nc2ccc(Br)cc2C(c2ccccc2)N1CC(=O)OC (configuration not stated)	-3.6	-19.7	-0.2	-21.8	3.0	/	/
CCC(=O)N1CCc2cc(S(=O)(=O)N3CCCCCC3)ccc21	4.8	-12.6	36.8*	-11.2	30.7*	-5.7%	-1.7%
COc1ccc(CCNC(=O)c2ccc3c(c2)CCN3S(C)(=O)=O)cc1OC	/	/	1.2	9.0	/	/	/
O=C1N=C(N2CCOCC2)S/C1=C/c1ccc(-c2ccc(F)cc2)o1	?	6.2	55.2*	-20.5	-4.6	2.6%	?
COc1ccc(C2C=C(c3ccccc3)Nc3nc(NC(=O)c4cccc([N+](=O)[O-])c4)nn32)cc1 (configuration not stated)	/	/	1.2	/	/	/	/
SMILES	D2 ag-1	D2 PAM-1	D2 ag-2	D2 PAM-2	D2 antag	D3 ag	D2 ag-3
Cc1ccc2c(c1)c(=O)c(S(=O)(=O)c1ccc(F)cc1)cn2CC(=O)Nc1ccc2c(c1)OCO2	/	/	0.3	-25.3	/	/	/
CCN(CC)c1ccc(NC(=S)NC(=O)Cc2ccccc2)cc1	0.1	0.0	73.2*	-21.0	77.2*	-0.7%	-0.1%
CCc1cccc2c(-c3ccccc3)nc(SCC(=O)Nc3ccccc3)nc12	/	/	1.2	9.1	/	/	/
CC(=O)N(Cc1ccco1)C1(C(=O)NC2CCCCC2)CCCCC1	-2.8	-5.6	/	/	/	/	/
COC(=O)c1ccc(NC(=O)Cc2coc3cc(C)ccc23)cc1	/	/	-0.2	-25.0	/	/	/
COc1ccc(NS(=O)(=O)c2cc(C(=O)N3CCC3)ccc2C)cc1	9.7	-3.7	25.0	-11.9	28.9	-2.9%	9.3%
O=C1C=C(c2ccc3ncccc3c2)C[C@@H](c2ccc(Cl)cc2)C1	-2.3	-3.4	0.7	16.9	-7.9	/	/
CSCCCN1CC[C@@H](N2CCN(c3ccccc3F)CC2)[C@H](O)C1	?	7.7	75.5*	-21.5	79.4*	19.3%	?
CC(C)(C)C1CCC(OCC(O)CN2CCN(c3ccccc3)CC2)CC1 (configuration not stated)	?	2.7	68.1*	-34.3	73.6*	0.355µM*	?
COc1ccc(C(=O)N2CCC(N3CCN(c4ccccc4)CC3)CC2)cc1	11.7	-25.4	71.2*	-20.3	57.1*	?	?
CCCN1CCC2(CC1)C(C#N)=C(N)Oc1c2sc2nc(C)cc(C)c12	11.4	-2.8	77.7*	-21.2	95.9*	21.8%	-2.4%
Cc1occc1C(=O)NNC(=O)c1ccc(S(=O)(=O)N(C)C)cc1	-0.7	-11.3	0.4	8.2	13.4	/	/
O=C(NCc1cccnc1)c1ccc(-c2ccc(Cl)cc2)o1	2.5	-16.9	0.4	-16.5	-18.9	/	/
COc1ccc(/C=N/NC(=O)c2ccncc2)c(OC)c1	-2.8	-1.7	-0.8	5.8	-8.7	/	/
Fc1ccccc1C1c2[nH]c3ccccc3c2CCN1Cc1ccoc1 (configuration not stated)	-4.2	-5.2	0.1	6.4	2.5	/	/
CSc1c(CC(=O)Nc2ccccc2C(F)(F)F)n(Cc2ccccc2)c2ccccc12	-3.8	-21.5	28.1	-21.1	-12.4	-0.6%	6.5%
Cc1nnc(N2C(=O)C(O)=C(C(=O)c3ccco3)C2c2ccc(F)cc2)s1 (configuration not stated)	-4.4	-2.0	17.1	5.3	-18.5	-6.4%	-3.1%
